Reference: PubChem BioAssay AID1159580 (chemical genetic matrix, 2015)
The campaign covered roughly 5,500 compounds. About 2,000 (36%) were called active. About 18% were inconclusive and are not listed. No stated cut-off is given here; in the data, active means normalized growth mostly below about 0.91 (no sharp cut-off); inconclusive means no clear call, values can overlap the other calls; inactive means mostly above about 0.92. This is one part of the list.

Assay: chemical genetic growth profiling, strain panel (AID 1159580);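 further: tested at 20 µM; growth read once vehicle control cultures reached saturation at 30 °C; 1 = growth at the plate median or of vehicle wells; lower values mean less growth of the strain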
Details: growth OD

Measured: normalized growth

Oc1cc(O)c2c(c1)O[C@H](c1ccc(O)c(O)c1)[C@H](O)C2
inactive: S. cerevisiae deletion strains, locus YJR043C, strain POL32, active compounds read low 1.07 | S. cerevisiae deletion strains, locus YJR066W, strain TOR1, active compounds read low 0.94 | S. cerevisiae deletion strains, locus YKL009W, strain mrt4, active compounds read low 0.972 | S. cerevisiae deletion strains, locus YKL068W, active compounds read low 0.979 | S. cerevisiae deletion strains, locus YKL085W, strain MDH1 (second series), active compounds read low 0.981 | S. cerevisiae deletion strains, locus YKL085W, strain MDH1, active compounds read low 0.981 | S. cerevisiae deletion strains, locus YKL160W, strain elf1, active compounds read low 1 | S. cerevisiae deletion strains, locus YKR001C, strain vps1, active compounds read low 1 | S. cerevisiae deletion strains, locus YKR026C, strain gcn3, active compounds read low 1 | S. cerevisiae deletion strains, locus YKR091W, strain srl3, active compounds read low 0.999 | S. cerevisiae deletion strains, locus YLL001W, strain dnm1, active compounds read low 0.994 | S. cerevisiae deletion strains, locus YLL026W, active compounds read low 1.01 | S. cerevisiae deletion strains, locus YLL041C, strain sdh2, active compounds read low 1.01 | S. cerevisiae deletion strains, locus YLR027C, strain aat2, active compounds read low 0.996 | S. cerevisiae deletion strains, locus YLR039C, strain RIC1, active compounds read low 1.08 | S. cerevisiae deletion strains, locus YLR058C, strain SHM2, active compounds read low 1.01 | S. cerevisiae deletion strains, locus YLR102C, strain apc9, active compounds read low 0.982 | S. cerevisiae deletion strains, locus YLR113W, strain HOG1, active compounds read low 1.02 | S. cerevisiae deletion strains, locus YLR221C, strain rsa3, active compounds read low 1.04 | S. cerevisiae deletion strains, locus YLR258W, strain gsy2, active compounds read low 1.01 | S. cerevisiae deletion strains, locus YLR262C, strain YPT6 (second series), active compounds read low 0.997 | S. cerevisiae deletion strains, locus YLR262C, strain YPT6, active compounds read low 1.06 | S. cerevisiae deletion strains, locus YLR268W, strain sec22, active compounds read low 0.979 | S. cerevisiae deletion strains, locus YLR320W, strain mms22, active compounds read low 1.05 | S. cerevisiae deletion strains, locus YLR330W, strain CHS5, active compounds read low 1.01 | S. cerevisiae deletion strains, locus YLR342W, strain FKS1 (second series), active compounds read low 1.04 | S. cerevisiae deletion strains, locus YLR342W, strain FKS1, active compounds read low 1.01 | S. cerevisiae deletion strains, locus YLR357W, strain rsc2, active compounds read low 0.992 | S. cerevisiae deletion strains, locus YLR370C, strain arc18, active compounds read low 1.01 | S. cerevisiae deletion strains, locus YLR371W, strain rom2, active compounds read low 0.975 | S. cerevisiae deletion strains, locus YLR384C, strain iki3, active compounds read low 0.995 | S. cerevisiae deletion strains, locus YLR418C, strain cdc73, active compounds read low 1.03 | S. cerevisiae deletion strains, locus YML016C, strain PPZ1, active compounds read low 0.992 | S. cerevisiae deletion strains, locus YML032C, strain rad52, active compounds read low 1.01 | S. cerevisiae deletion strains, locus YML120C, strain ndi1, active compounds read low 0.996 | S. cerevisiae deletion strains, locus YML124C, strain tub3, active compounds read low 0.992 | S. cerevisiae deletion strains, locus YMR058W, strain fet3, active compounds read low 1.02 | S. cerevisiae deletion strains, locus YMR078C, strain ctf18, active compounds read low 0.977 | S. cerevisiae deletion strains, locus YMR125W, strain sto1, active compounds read low 1 | S. cerevisiae deletion strains, locus YMR129W, active compounds read low 1 | S. cerevisiae deletion strains, locus YMR205C, strain PFK2, active compounds read low 1.03 | S. cerevisiae deletion strains, locus YMR223W, strain ubp8, active compounds read low 1 | S. cerevisiae deletion strains, locus YMR231W, strain pep5, active compounds read low 0.981 | S. cerevisiae deletion strains, locus YMR307W, strain GAS1, active compounds read low 1.22 | S. cerevisiae deletion strains, locus YNL067W, strain RPL9B, active compounds read low 0.971 | S. cerevisiae deletion strains, locus YNL071W, strain lat1, active compounds read low 1.01 | S. cerevisiae deletion strains, locus YNL183C, strain NPR1, active compounds read low 0.95 | S. cerevisiae deletion strains, locus YNL209W, strain ssb2, active compounds read low 0.994 | S. cerevisiae deletion strains, locus YNL233W, strain BNI4, active compounds read low 1.01 | S. cerevisiae deletion strains, locus YNL248C, strain rpa49, active compounds read low 1 | S. cerevisiae deletion strains, locus YNL250W, strain rad50, active compounds read low 0.937 | S. cerevisiae deletion strains, locus YNL271C, strain bni1, active compounds read low 0.984 | S. cerevisiae deletion strains, locus YNL298W, strain CLA4, active compounds read low 1.01 | S. cerevisiae deletion strains, locus YNL307C, strain MCK1, active compounds read low 0.977 | S. cerevisiae deletion strains, locus YNL322C, strain KRE1 (second series), active compounds read low 1.01 | S. cerevisiae deletion strains, locus YNL322C, strain KRE1, active compounds read low 1.01 | S. cerevisiae deletion strains, locus YNR049C, strain mso1, active compounds read low 1.01 | S. cerevisiae deletion strains, locus YNR052C, strain pop2, active compounds read low 0.991 | S. cerevisiae deletion strains, locus YOL006C, strain TOP1, active compounds read low 1.03 | S. cerevisiae deletion strains, locus YOL012C, strain htz1 1.18 | S. cerevisiae deletion strains, locus YOL147C, strain pex11, active compounds read low 0.998 | S. cerevisiae deletion strains, locus YOR001W, strain rrp6, active compounds read low 1.04 | S. cerevisiae deletion strains, locus YOR061W, strain CKA2, active compounds read low 0.998 | S. cerevisiae deletion strains, locus YOR069W, strain VPS5, active compounds read low 0.999 | S. cerevisiae deletion strains, locus YOR070C, strain gyp1, active compounds read low 1 | S. cerevisiae deletion strains, locus YOR080W, strain dia2, active compounds read low 1.01 | S. cerevisiae deletion strains, locus YOR083W, strain WHI5, active compounds read low 1.01 | S. cerevisiae deletion strains, locus YOR106W, strain vam3, active compounds read low 1.03 | S. cerevisiae deletion strains, locus YOR136W, strain idh2, active compounds read low 0.985 | S. cerevisiae deletion strains, locus YOR144C, strain elg1, active compounds read low 1.01 | S. cerevisiae deletion strains, locus YOR184W, strain ser1, active compounds read low 1 | S. cerevisiae deletion strains, locus YOR231W, strain MKK1, active compounds read low 0.992 | S. cerevisiae deletion strains, locus YOR265W, strain rbl2, active compounds read low 1.02 | S. cerevisiae deletion strains, locus YOR270C, strain vph1, active compounds read low 1.08 | S. cerevisiae deletion strains, locus YOR290C, strain snf2, active compounds read low 0.99 | S. cerevisiae deletion strains, locus YOR316C, strain cot1, active compounds read low 0.989 | S. cerevisiae deletion strains, locus YPL051W, strain arl3, active compounds read low 1.01 | S. cerevisiae deletion strains, locus YPL078C, strain atp4, active compounds read low 1.03 | S. cerevisiae deletion strains, locus YPL106C, strain sse1, active compounds read low 1.01 | S. cerevisiae deletion strains, locus YPL240C, strain hsp82, active compounds read low 1.01 | S. cerevisiae deletion strains, locus YPL256C, strain CLN2, active compounds read low 0.98 | S. cerevisiae deletion strains, locus YPR119W, strain clb2, active compounds read low 0.978 | S. cerevisiae deletion strains, locus YPR141C, strain kar3, active compounds read low 0.976 | S. cerevisiae deletion strains, locus YPR163C, strain tif3, active compounds read low 0.991 | S. cerevisiae deletion strains, locus YPR167C, strain met16, active compounds read low 0.987 | S. cerevisiae deletion strains, strain wtn01, active compounds read low 0.992 | S. cerevisiae strains, strain wild type, active compounds read low 1.01
